Marburg entry: inhibitors of Marburg virus binding or entry into cells; Marburg virus pseudotype entry/binding inhibition, cell-based; Potency, µM (titrated, usually from 49.2 µM), for inactives: at the top dose activity change, negative = inhibition, actives largely listed as inhibitors; 18,000 tested, 6.5% active; AID 720532
LASV entry inh: blocks Lassa virus binding or cell entry; 18,000 tested, 4.1% active; Lassa virus pseudotyped entry inhibition, cell-based qHTS; Potency, µM (top dose mostly 49.2 µM), inactives show top-dose activity change, negative = inhibition, actives largely listed as inhibitors; AID 720533
Active calls of the source: *; ? = inconclusive; . = no result given; ! = not confirmed by another sample; [ ] = another dose, or the depositor's remark. Compounds with a hit are over-represented: about 8.6% of the library has one in this group of screens. Calls come from the whole dose curve; tested in HEK293 cells. % is set by controls: 0 for no effect and ±100 for the full control effect; potency is the fitted concentration of half-maximal effect.

SMILES	Marburg entry	LASV entry inh
CC#CCN1C(=O)NC(c2ccccc2)C(C(=O)OCC)=C1c1ccccc1 (centres undefined)	7.0%[8.59 µM]	-15.7%[8.59 µM]
CC(C)Nc1oc(-c2ccccc2)nc1-c1ccc(C(F)(F)F)cc1	-8.1%[8.59 µM]	-11.1%[8.59 µM]
COC(=O)c1ccc(CN2C(=O)[C@@]3(CC(C)=CC[C@@H](C)O3)c3ccccc32)cc1	-29.1%[8.59 µM]	6.8%[8.59 µM]
C#CCN1C(=O)C2(CC(C)=C[C@@H](C)O2)c2c(Br)cccc21 (some centres undefined)	45.8%[8.59 µM]	34.1%[8.59 µM]
COC(=O)c1ccccc1O	-10.5%	-6.3%
CCCCCCOc1ccc(C(=N)N(CCCC)CCCC)c2ccccc12	12.6µM*	12.6µM*
CCN(CC)CCOc1ccccc1OC	-4.7%	-3.8%
COC(=O)CC=C[C@@H](C)[C@H](OC)c1c(Br)ccc2c1OCO2	?	4.8%[8.59 µM]
CCN(CC)CCCC(C)Nc1c2ccc(Cl)cc2nc2ccc(OC)cc12 (centres undefined)	1.12µM*	?
C[C@@H](ON=C1[C@H]2CCn3c(=O)n(-c4ccccc4)c(=O)n3[C@@H]2[C@H](O)[C@@H]2O[C@H]12)c1cn([C@H](CO)Cc2ccccc2)nn1	-23.2%[8.59 µM]	.
CC(=O)OC[C@H]1O[C@H](CC=NOC[C@@H](O)COCc2ccco2)C=C[C@H]1OC(C)=O	0.7%[8.59 µM]	-4.4%[8.59 µM]
CCc1cc2c(nc1CC)CCN(CCC(C)=NO[C@H](C)c1cn([C@H](CO)Cc3ccccc3)nn1)C2	?	1.6%[8.59 µM]
COc1ccc2c3c([nH]c2c1)[C@@H]1C[C@@H]2[C@@H](C[C@H](O)[C@H](OC)[C@H]2C(=O)O)CN1CC3	-10.1%[17.8 µM]	-12.9%[17.8 µM]
CCCCN(CC)CCOc1cccc2ccccc12	10µM*	?
COC(=O)C1=C(C)NC(C)=C(C(=O)OCCNCc2ccccc2)C1c1cccc([N+](=O)[O-])c1 (centres undefined)	11.2µM*	?
CCCCn1c(C)cc2c(c1=O)[C@H]1O[C@](CCCC)(Cc3cc(C#N)ccc31)O2	?	13.8%[8.59 µM]
CN(C)Cc1ccccc1-c1nc(N2CCOCC2)c2ccccc2n1	17.8µM*	-10.5%
O=C1NC2CCCCN2C12CCN(CCCN1c3ccccc3CCc3ccc(Cl)cc31)CC2 (centres undefined)	7.08µM*	28.2µM*
C=CCN1c2ccc(Br)cc2C(O)CS1(=O)=O (centres undefined)	?	28.2%
CC1=C[C@@H](COc2ccccc2)O[C@@]2(C1)C(=O)N(Cc1ccccc1)c1ccccc12	?	7.4%[8.59 µM]
CC(C)[C@@]1(NC(=O)[C@@H]2C[C@H]3c4cccc5[nH]cc(c45)C[C@@H]3N(C)C2)O[C@@]2(O)[C@H]3CCCN3C(=O)[C@H](Cc3ccccc3)N2C1=O	22.4µM*!	-17.0%
CC(=O)Oc1ccccc1C(=O)O	11.6%	-3.4%
CC[N+]1(C)[C@@H]2CC[C@H]1CC(OC(=O)[C@H]1CC[C@@](C(=O)OC3C[C@H]4CC[C@@H](C3)[N+]4(C)CC)(c3ccccc3)c3ccccc31)C2 (some centres undefined)	-6.9%[17.8 µM]	-1.6%[17.8 µM]
O=C1[C@H]2[C@@H]3[C@@H](O)[C@H](O)CC(=NOCc4ccccc4)[C@@H]3CC[C@H]2C(=O)N1C[C@@H]1CCCO1	6.1%[8.59 µM]	8.9%[8.59 µM]
CN(CCc1ccc(Cl)c(Cl)c1)[C@@H]1CCCC[C@@H]1N1CCCC1	7.94µM*	?
SMILES	Marburg entry	LASV entry inh
CCCCCCC(C)(C)c1cc(OC)c2c(c1)OC(C)(C)[C@@H]1CC=C(C)C[C@@H]21	5.3%	-18.6%
C=C(C[C@@]1(C(=O)OC)C=C[C@@H](C)[C@H](c2ccccc2Br)N1C(=O)C(F)(F)F)c1ccccc1	-13.5%[8.59 µM]	-4.1%[8.59 µM]
C[C@H](NCCC(c1ccccc1)c1ccccc1)c1ccccc1	10µM*	?
O=C(Nc1ccc(C(=O)N2CCCCC2)cc1)c1ccccc1	79.9%	31.9%
Cn1cc(C2=C(c3cn(CCCSC(=N)N)c4ccccc34)C(=O)NC2=O)c2ccccc21	15.8µM*	17.8µM*
CCOC(=O)[C@@H]1CSCCS(=O)(=O)N1C(=O)[C@@H](NC(=O)OC(C)(C)C)[C@@H](C)CC	12.3%	13.0%
O=C(O)c1ccc2[nH]cc(CCCCN3CC=C(c4ccccc4)CC3)c2c1	?	-3.6%
O=C(NN=C1C[C@@H](O)[C@H](O)[C@H]2[C@@H]3C(=O)N(C[C@@H]4CCCO4)C(=O)[C@@H]3CC[C@H]12)OCc1ccccc1	30.4%[8.59 µM]	.
CC(C)C1C(=O)N(Cc2cn(CCC3OCCCO3)nn2)CCS(=O)(=O)N1Cc1ccc(-c2ccccc2)cc1 (centres undefined)	-23.6%	.
CN1CCCC[C@@H]1CCN1c2ccccc2Sc2ccc(S(C)=O)cc21 (some centres undefined)	?	-0.1%[17.8 µM]
Oc1ccc(Cl)cc1	-16.3%	-4.3%
O=C(OC1CNC(C#Cc2cc3ncnc(Nc4ccc(OCc5cccc(F)c5)c(Cl)c4)c3s2)C1)N1CCOCC1 (centres undefined)	12.5µM*	?
CC(C)CCCC1(C)C=Cc2c(O)c3c(c(CCC(C)C)c2O1)OC12C(CC4CC1C(C)(C)OC2(CCC(C)C(=O)O)C4O)C3=O (centres undefined)	-19.6%	-17.5%
CCN(CC)CCNC(=O)COc1ccc(Cl)cc1	-28.1%	4.1%
COC(=O)N[C@H](CC(C)=O)c1cccc(F)c1	-6.7%[8.59 µM]	21.0%[8.59 µM]
CS(=O)(=O)Nc1ccc(N=Cc2c(O)[nH]c3ccccc23)cc1	130.7%	83.1%
NC(=O)c1cc(-c2ccc(F)cc2)cc(-c2ccncc2)c1N	?	-26.5%
C=CCOC(=O)C(C(C)=O)[C@@H](NC(=O)OC)c1ccc(F)cc1 (some centres undefined)	19.6%[8.59 µM]	11.6%[8.59 µM]
CC(=O)OC[C@H]1O[C@H](CCON=C(C)CCN2CCc3nc(-c4ccccc4)c(-c4ccccc4)cc3C2)C=C[C@H]1OC(C)=O	?	12.9%[8.59 µM]
CC[n+]1c(/C=C/N(C)c2ccccc2)n(-c2ccccc2)c2ccc(-c3nc4ccccc4s3)cc21	2µM*	3.16µM*
Fc1ccc(-c2ncn(CCCN3CCOCC3)c2-c2ccncc2)cc1	-2.8%	65.1%
COC(=O)C[C@](O)(CCCC(C)(C)O)C(=O)O[C@@H]1C(OC)=CC23CCCN2CCc2cc4c(cc2[C@H]13)OCO4 (some centres undefined)	?	22.4µM*
CCCCC[C@]12Cc3cc(OC)c(OC)cc3[C@H](O1)c1c(cc(C)n(-c3ccccc3)c1=O)O2	31.5%[8.59 µM]	22.8%[8.59 µM]
COCCNc1nc(-c2ccc(N(C)C)cc2)nc2ccccc12	?	4.0%
COc1ccc2cc3[n+](cc2c1OC)CCc1cc2c(cc1-3)OCO2	10µM*!	11.2µM*!
SMILES	Marburg entry	LASV entry inh
COc1ccc([C@]23Cc4cc(C#N)ccc4[C@H](O2)c2c(c4ccc(OC)cc4oc2=O)O3)cc1	?	27.4%[8.59 µM]
OC1(c2ccc(Cl)c(C(F)(F)F)c2)CCN(CCCC(c2ccc(F)cc2)c2ccc(F)cc2)CC1	2.82µM*	11.2µM*
C=CCc1ccc(O)c(-c2cc(CC=C)ccc2O)c1	8.9%	-14.4%
CC[C@@H]1OC(=O)[C@@H](C)[C@H](O[C@H]2C[C@@](C)(OC)[C@@H](O)[C@H](C)O2)C(C)[C@H](O[C@H]2O[C@@H](C)C[C@@H](N(C)C)[C@@H]2O)[C@@](C)(O)C[C@H](C)C(=O)[C@@H](C)[C@H](O)[C@@]1(C)O (some centres undefined)	?	0.3%
CCCCc1c(O)n(-c2ccccc2)[nH]c1=O	-2.4%	10µM*
C[C@@H]1O[C@@H](O[C@@H]2C=C3CC[C@@H]4[C@H](CC[C@]5(C)[C@@H](c6ccc(=O)oc6)CC[C@]45O)[C@@]3(C)CC2)[C@H](O)[C@H](O)[C@H]1O	?	1µM*
